aDG glyco act: alpha-DG glycosylation activation | 360,000 compounds, 0.22% hits | Pro5-aDG cells, alpha-DG glycosylation AlphaScreen (IIH6); 0% Pro5, 100% B10-LARGE cell signal | activation, % at 10 µM;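 active = activation of at least 8% versus controls, or a plate z-score of at least 8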;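 also: Pro5 are CHO cells carrying HIG-tagged alpha-DG that lacks glycosylation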
GC-A act: GC-A (human) enzyme activation; P16066; HEK293 GC-A cells, cGMP TR-FRET, EC30 ANP; 0% at EC30 ANP, 100% saturating ANP; activation, % at 10 µM; 370,000 compounds, 0.14% hits; AID 1671463; in the data active = activation above about 40%
NPR2 activator: GC-B (human) receptor activation; P20594; HEK293-GC-B cells, CNP EC30, cGMP TR-FRET; 0% at EC30 CNP, 100% saturating CNP; activation, % at 10 µM; 370,000 compounds, 0.11% hits; AID 1920062;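 active = activation at 10 µM reaching about 35% in either raw or pattern-adjusted values, limit read from the data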
HSF1 inh: HSF1 inhibition | NIH3T3-HGL HSE-luciferase, MG132-induced, luminescence 8 h; active compounds read low | 300,000 compounds, 0.77% hits | activity change, negative = inhibition, % at 7.5 µM (by protocol);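 active = more than half of replicate wells show activity change below -50%, luminescence cut by over half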;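 also: luciferase reports HSF-1 transcriptional activity via heat shock element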
HSF-1 act: increases HSF-1 driven luciferase reporter signal; 300,000 compounds, 1.7% hits; NIH3T3-HGL HSF-1 luciferase reporter, MG132, 8 h; 100% = twice DMSO control signal; AID 504408; activation, % at 9 µM;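 active = mean replicate activation of at least 50% with a set share of replicates each reaching 50%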
Dyrk1A ADPGlo: blocks rat Dyrk1A kinase activity; Q63470; ADP-Glo luminescence, NFATc1 peptide; inhibition, % at 12.5 µM; 310,000 compounds, 0.43% hits; AID 504441; in the data active = inhibition above about 50%
A number is an active result; i = inactive; nt = not tested or not shown. This is a sample that favours compounds with a hit; in the whole collection about 2.5% have one here.

SMILES	aDG glyco act	GC-A act	NPR2 activator	HSF1 inh	HSF-1 act	Dyrk1A ADPGlo
Cc1nc(-c2ccc(NC(=O)c3ccc(Br)o3)cc2)cs1	i	i	i	i	52.8	i
COc1cccc(CN(C)C(=O)c2ccc(COc3ccc(Cl)cc3)cc2)c1OC	i	i	i	i	55.2	i
Cc1[nH]c(C)c(S(=O)(=O)N2CCCCC2)c1C(=O)N1CCCC1	i	i	i	i	i	i
COc1cccc(-n2c(SCC(=O)Nc3cc(C)on3)nc3ccccc3c2=O)c1	i	i	i	i	i	i
Cc1ccc2nc(SCc3ccc([N+](=O)[O-])cc3)[nH]c2c1	i	i	i	i	82.2	i
CCOC(=O)N1CCC(NC(=O)c2cccs2)CC1	i	i	i	i	67	i
Cc1ccc(C=Nc2ccccc2C(N)=O)s1	i	i	i	i	63	i
CC12CN3CC(C)(CN(C1)C3c1cc3ccccc3[nH]1)C2=O (stereo unspecified)	i	i	i	i	i	i
Cc1cc(OCc2cc(C(=O)NC(C)c3cnn(C)c3)no2)cc(C)c1Cl (stereo unspecified)	i	i	i	nt	nt	nt
CCCc1cc(C(=O)Nc2nccs2)cs1	i	i	i	i	86.3	i
O=C(CBr)c1ccc([N+](=O)[O-])c(CS(=O)(=O)c2ccc(Cl)cc2)c1	i	i	i	i	60	i
CCOC(=O)c1c(C)n(C)c2ccc(OC)c([N+](=O)[O-])c12	i	i	i	i	i	i
CCOc1ccccc1/C=C/C(=O)c1ccc(Cl)cc1	i	i	i	i	69	i
COC(=O)CNc1c(-c2ccccn2)nc2ccc(Br)cn12	i	i	i	i	64	i
Cc1cc(C)n(-c2ccc(C(=O)O)cc2)n1	i	i	i	i	i	i
COCCN(CCOC)C(=O)C1CCCN(S(=O)(=O)c2ccc(NC(=O)OC)cc2)C1 (stereo unspecified)	i	i	i	i	i	i
CC(=O)Nc1nc2c(c3c1c(=O)oc1ccccc13)CCCC2	nt	nt	nt	i	i	nt
c1ccc(CSc2ncnc3c2cnn3-c2ccccc2)cc1	i	i	i	-59	i	i
Nc1ccc2nc(-c3ccccc3)[nH]c2c1	i	i	i	i	i	i
CC(C)C(=O)N1CCN(CCN2C(=O)c3cccc4cccc(c34)C2=O)CC1	i	i	i	i	i	i
COc1ccc(-n2nc3c(N4CCC(C(=O)N5CCC(C)CC5)CC4)nnc(C)c3c2C)cc1	i	i	i	i	54.9	i
COc1ccccc1N1CC(C)(C)C(=O)N(C(=O)c2c(F)cccc2Cl)C1=S	i	i	i	i	i	i
Cc1ccc(-c2noc(CNC(=O)c3ccc4c(c3)OCO4)n2)cc1	i	i	i	i	i	i
CC1CCc2nn(CC(=O)NCCN3CCCCC3C)cc2C1 (stereo unspecified)	i	i	i	i	i	i
Cc1ccc(O)c(NC(=O)CCC2CCCCC2)c1	i	i	i	i	151.4	i
SMILES	aDG glyco act	GC-A act	NPR2 activator	HSF1 inh	HSF-1 act	Dyrk1A ADPGlo
Nc1cc[n+](CC(=O)Nc2ccccc2)cc1	i	i	i	i	56	i
COc1ccc(-n2c(C)cc(-c3csc(NC(=O)c4ccc(S(=O)(=O)N(C)C)cc4)n3)c2C)cc1	i	i	i	-54	i	i
Cc1cccc(NC(=S)N(Cc2ccc(Br)cc2)Cc2ccc(C(=O)O)cc2)c1	i	i	i	i	i	i
Cc1[nH]nc(-c2ccc(OCc3cnn(-c4ccccc4)c3)c(C)c2O)c1Oc1ccccc1	i	i	i	i	i	i
Cc1ccccc1C(=O)O/N=C1\CCS(=O)(=O)c2sccc21	i	i	i	i	74	i
Cc1ccc2oc(=O)c(/C=C(\O)c3ccccc3)nc2c1	i	i	i	i	i	i
COCCCNC(=O)c1c[nH]c2ccc(S(=O)(=O)N3CCc4ccccc43)cc2c1=O	i	i	i	i	51	i
CCOC(=O)[C@]12CCCC=C1N(Cc1cccc3ccccc13)C(=O)[C@H](CC(=O)NCc1ccc(OC)c(OC)c1)C2	i	i	i	nt	nt	nt
CC(=O)c1ccc(NC(=O)c2noc(C(C)C)c2[N+](=O)[O-])cc1	i	i	i	i	i	i
O=C1NC(c2ccncc2)Nc2ccccc21 (stereo unspecified)	nt	i	i	i	i	i
O=S1(=O)N=C(Nc2ccc(N3CCOCC3)c(Cl)c2)c2ccccc21	i	i	i	i	i	i
